DT40 TDP1 no CPT: qHTS for Inhibitors of human tyrosyl-DNA phosphodiesterase 1 (TDP1): qHTS in cells in absence of CPT; DT40 Tdp1-/- hTDP1 cells, no CPT, ATP luminescence, 48 h; Potency, µM (series often up to 46.2 µM), for the others: top-dose activity change, negative = growth inhibition, actives largely listed as inhibitors; 420,000 tested, 15% active; AID 686978, 2013; note: nearly all actives have a fitted effect of over 55% in size
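Seeded 400 DT40-hTDP1 cells/well (vehicle DMSO, no 20 nM CPT); pinned compounds; ≥48 hr at 37 °C; CellTiter-Glo luminescence as viability measure.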
DT40 TDP1 CPT: qHTS for Inhibitors of human tyrosyl-DNA phosphodiesterase 1 (TDP1): qHTS in cells in presence of CPT. chicken DT40 Tdp1-/-;hTDP1 cells + 20 nM CPT, ATP luminescence, 48 h. Potency, µM (series often up to 46.2 µM), for inactives: at the top dose activity change, negative = growth inhibition, usual class: inhibitors. 420,000 tested, 12% active; note: nearly all actives have a fitted effect of over 55% in size
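Chicken DT40 Tdp1-/- cells stably complemented with human TDP1 were seeded at 400 cells/well in medium containing 20 nM camptothecin, exposed to pin-transferred compounds, and grown at 37 °C for at least 48 hr. Viability was read as ATP luminescence.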
KB-3-1 cytotox: qHTS assay for MDR1-selective chemotherapeutics: Primary screen using the parental adenocarcinoma cell KB-3-1 | KB-3-1 viability, CellTiter-Glo ATP luminescence, 72 h | 400,000 tested, 1.4% active | Potency, µM (highest dose often 46.1 µM), usual class: cytotoxic | AID 1347075, 2019; note: nearly all actives have a fitted effect of over 60% in size
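Parental KB-3-1 adenocarcinoma cells in phenol-red-free DMEM with 10% FBS were pin-treated with compounds at several concentrations, incubated 72 h at 37 °C, and viability read by CellTiter-Glo luminescence; concentration-effect curves were fitted after normalization.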
HT1080NT lethal: qHTS for induction of synthetic lethality in tumor cells producing 2HG: qHTS for the HT-1080-NT fibrosarcoma cell line; HT-1080-NT fibrosarcoma viability, CellTiter-Glo ATP luminescence, 48 h; 360,000 tested, 1.6% active; Potency, µM (highest dose often 46.1 µM), for inactives: at the top dose activity, negative = less viability, usual class: cytotoxic; AID 686970, 2013;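 note: NT is the 2HG producing partner of a matched IDH1 knockdown line; 0% = DMSO-treated cells and -100% = media-only wells without cells; nearly all actives have a fitted effect of over 55% in size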
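Compounds were tested in concentration-response format on HT-1080-NT cells for 48 hours at 37 degrees C. Cell viability came from CellTiter-Glo luminescence; curves were classified by r2, response magnitude and activity.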
HT1080 IDH1KD tx: qHTS for induction of synthetic lethality in tumor cells producing 2HG: qHTS for the HT-1080-IDH1KD cell line; HT-1080 IDH1 knockdown viability, ATP luminescence, 48 h; Potency, µM (top dose mostly 46.1 µM), without a hit: top-dose activity, negative = toxicity, usual class: cytotoxic; 360,000 tested, 2% active; AID 686971, 2013;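 note: 0% = DMSO wells and -100% = cell-free medium wells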
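Viability of IDH1-knockdown HT-1080 fibrosarcoma cells was assessed by CellTiter-Glo after 48 h at 37 °C with titrated compound; concentration-effect curves were classified by fit quality and response size.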
KB-V1 cytotox: qHTS assay for MDR1-selective chemotherapeutics: Primary screen using the drug-selected MDR subline cells KB-V1; KB-V1 MDR cells viability, CellTiter-Glo, 72 h; Potency, µM (titrated, usually from 46.1 µM), actives largely listed as cytotoxic; 400,000 tested, 3.4% active; AID 1347076, 2019; note: nearly all actives have a fitted effect of over 60% in size
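KB-V1 MDR subline cells in DMEM (phenol-red free, 10% FBS) exposed to compounds in qHTS concentration series for 72 h at 37 degrees C. Viability read by CellTiter-Glo luminescence; concentration-effect curves fitted after normalization and correction.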
Numbers without * were called inactive; i = inactive; ? = inconclusive; . = no result shown. Rows were chosen to be rich in hits. Some 19% of all compounds tested hit in one or more screens of this group. Calls come from the whole dose curve; as a rule, active = well fitted curve in the direction sought with a large enough effect; inconclusive = small, poorly fitted or top-dose-only effect, or another doubt; inactive = no such curve, though single readings can be large; an effect the other way counts as inactive or inconclusive. Unless noted, % is set by controls: 0 for no effect and ±100 for the full control effect; potency is the fitted concentration of half-maximal effect.

SMILES | DT40 TDP1 no CPT | DT40 TDP1 CPT | KB-3-1 cytotox | HT1080NT lethal | HT1080 IDH1KD tx | KB-V1 cytotox
CCOc1ccc(S(=O)(=O)N2CCN(C(=O)c3ccco3)CC2)cc1 | -19% | -1% | i | 2% | 12% | i
CCCCCCCCCCOC(=O)NC1CCS(=O)(=O)C1 (configuration not stated) | 21µM* | ? | i | -26% | -28% | ?
CN(Cc1ccccc1)C(=O)c1ccc(Nc2nc(CN)cs2)nc1 | -17% | -16% | i | -8% | 2% | i
CCc1cc(=O)oc2cc(OCC(=O)NCCCn3ccnc3)ccc12 | 1% | -8% | i | -11% | 2% | i
CCOC(=O)c1[nH]c2c(c1Cc1ccccc1)C(=O)CC(c1ccc(C(C)(C)C)cc1)C2 (configuration not stated) | ? | ? | i | . | . | i
Cc1cc(N2CCOCC2)c2c(N)c(Br)cc(C)c2n1 | 3.3µM* | ? | ? | 0% | -2% | ?
Cc1ccc(N(CCCCN2C(=O)c3ccccc3C2=O)C(=O)c2cccc([N+](=O)[O-])c2)cc1 | 16µM* | ? | i | -9% | -19% | 18µM*
CC1=C(c2ccc(C)cc2)S(=O)(=O)N(Cc2ccc(C(=O)Nc3ccc(C)c(F)c3)cc2)C1=O | ? | 26µM* | i | . | . | i
COc1ccc(-n2c(/C=C/c3c(C)[nH]c4ccccc34)nc3ccccc3c2=O)cc1 | ? | ? | i | . | . | i
CCOc1cccc(C(=O)NC(=S)Nc2cccnc2)c1 | ? | 0% | i | 4% | 17% | ?
CCc1ccc(-c2cc3c(=O)n(CC(=O)NCCCN4CCN(CC)CC4)nc(C)n3n2)cc1 | ? | 18µM* | ? | ? | ? | i
CCOc1ccccc1N1CCN(C(=O)c2ccccc2)CC1 | -21% | -12% | i | 7% | 8% | i
Cc1c(Cl)cccc1NC(=O)CCN1CCOCC1 | -2% | -14% | i | -6% | 6% | i
Cc1ccc(/C=C/C(=O)N2CCN(c3cccc(C(F)(F)F)c3)CC2)cc1 | -7% | -18% | i | ? | ? | ?
COC(=O)c1c(C)[nH]c(C(=O)CN2C(=O)C3CC=CCC3C2=O)c1C (configuration not stated) | ? | ? | i | -3% | -6% | 21µM*
COc1cc(C(=O)Nc2cc(C)c(O)c(-c3nc4cc(Cl)ccc4o3)c2)cc(OC)c1OC | . | . | 7.3µM* | . | . | i
O=C(COC(=O)c1cc[n+]([O-])cc1)Nc1ccc(Cl)cc1Cl | -10% | -12% | i | 12% | 14% | i
Cc1ccc(-n2[nH]c3c4c(ccc3c2=O)C(=O)c2ccccc2C4=O)cc1 | -21% | -8% | i | 24% | 20% | i
CN1/C(=C\C(=O)COC(=O)CN2C(=O)C3CC=CCC3C2=O)C(C)(C)c2ccccc21 (configuration not stated) | 18µM* | ? | i | -17% | -21% | i
Nc1ccc2cc3ccc(N)cc3nc2c1 | 2.7µM* | 5.3µM* | . | . | . | .
Cc1ccc(-c2csc3nc(SCC(N)=O)n(Cc4ccccc4)c(=O)c23)cc1 | ? | ? | i | ? | ? | 21µM*
Clc1ccc(Cn2cnc3ccccc32)cc1 | ? | ? | ? | -26% | ? | i
